Cruzain Triton – blocks cruzain activity in presence of Triton detergent. purified cruzain, Z-FR-AMC fluorescence, 0.01% Triton. Potency, µM, for the others: max response, negative = inhibition, actives largely listed as inhibitors. 200,000 compounds, 0.43% hits;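 note: plate controls were neutral wells for no effect and buffer without enzyme for full effect; nearly all actives have a fitted effect of over 40% in size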
Target sequence (P25779 123-467 limits assumed): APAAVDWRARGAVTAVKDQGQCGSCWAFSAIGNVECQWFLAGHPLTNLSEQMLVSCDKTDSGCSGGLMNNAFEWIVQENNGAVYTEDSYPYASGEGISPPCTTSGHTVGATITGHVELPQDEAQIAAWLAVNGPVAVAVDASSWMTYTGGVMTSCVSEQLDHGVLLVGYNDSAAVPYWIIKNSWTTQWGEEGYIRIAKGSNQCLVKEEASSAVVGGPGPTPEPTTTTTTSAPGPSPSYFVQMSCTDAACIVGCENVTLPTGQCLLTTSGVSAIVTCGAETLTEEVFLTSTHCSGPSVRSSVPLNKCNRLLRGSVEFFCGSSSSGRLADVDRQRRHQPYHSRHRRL
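Compounds were screened in titration against cruzain (1.5 nM) with 0.01% Triton X-100 to counter colloidal aggregation. Activity was the AMC fluorescence increase over 60 s after adding 2 uM Z-FR-AMC at pH 5.5.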
Cruzain noTriton – blocks cruzain activity in detergent-free assay | P25779 | purified cruzain, Z-FR-AMC fluorescence, no detergent | Potency, µM, without a hit: max response, negative = inhibition, most hits filed as inhibitors | 200,000 compounds, 2.3% hits | AID 1476;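 note: plate controls were enzyme without inhibitor for no effect and buffer without enzyme for full effect; nearly all actives have a fitted effect of over 40% in size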
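Purified cruzain at 1.5 nM, pre-incubated 15 min with compound at room temperature in 100 mM sodium acetate pH 5.5, 5 mM DTT, 0.00005% Triton X-100. Reaction started with 2 uM Z-FR-AMC; AMC fluorescence increase over 60 s gives rate.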
Numbers without * were called inactive; ! = not confirmed by another sample. This is a sample that favours compounds with a hit; in the whole collection about 2.5% have one here. Calls come from the whole dose curve; as a rule, active = well fitted curve in the direction sought with a large enough effect; inconclusive = small, poorly fitted or top-dose-only effect, or another doubt; inactive = no such curve, though single readings can be large; an effect the other way counts as inactive or inconclusive. Potency is the fitted concentration of half-maximal effect.

`Cc1ccc(O)c(C(=O)c2cnc3onc(-c4ccc(F)cc4)c3c2)c1` gave Cruzain Triton -4% and Cruzain noTriton 13µM*.
`Cc1ccc(Nc2sc(C(=O)c3ccccc3)c(N)c2C(N)=O)cc1` gave Cruzain Triton -1% and Cruzain noTriton 9%.
For Cc1cc2cc(CNC(=O)c3cc4ccccc4o3)ccc2n1C the results were Cruzain Triton -4% and Cruzain noTriton 25µM*.
CCc1c(C)sc(NC(=O)c2cc(-c3ccc(O)cc3)on2)c1C#N was read as Cruzain Triton -1% and Cruzain noTriton 7.9µM*.
Screening CCCCCn1c(=NC(C)=O)c(C#N)cc2c(=O)n3ccccc3nc21 returned Cruzain Triton 9% and Cruzain noTriton 11%.
For Cc1oc2c(cc(NS(=O)(=O)c3ccc(Br)cc3)c3ccccc32)c1C(=O)OCc1ccccc1 the results were Cruzain Triton -2% and Cruzain noTriton -27%.
For O=C(Cn1ccc2cc(S(=O)(=O)N3CCCCCC3)ccc21)NCc1cccc(Cl)c1 the results were Cruzain Triton -4% and Cruzain noTriton 5%.
For Cc1ccc(C)c(NC(=O)Cn2c(-c3nonc3N)nc3ccccc32)c1 the results were Cruzain Triton -1% and Cruzain noTriton 3%.
Screening CCc1ccc(-c2nc(-c3cc4ccccc4oc3=O)sc2C)cc1 returned Cruzain Triton 2% and Cruzain noTriton inconclusive.
`COc1ccc(OC)c(NS(=O)(=O)Cc2ccccc2)c1` gave Cruzain Triton -2% and Cruzain noTriton 32µM*.
`CC1CCN(S(=O)(=O)c2ccc3c(ccc(=O)n3CC(=O)Nc3ccc(C(C)C)cc3)c2)CC1` gave Cruzain Triton -2% and Cruzain noTriton 9%.
Cc1ccccc1Cn1cc(S(=O)(=O)c2ccc(F)cc2)c(=O)c2cc3c(cc21)OCO3 was read as Cruzain Triton -2% and Cruzain noTriton -1%.
Cc1ccc2oc(-c3cccc(NC(=S)NC(=O)/C=C/c4ccco4)c3)nc2c1 was read as Cruzain Triton -7% and Cruzain noTriton 4µM*.
Screening Nc1ccc2nc(-c3ccc(O)cc3)sc2c1 returned Cruzain Triton 106% and Cruzain noTriton inconclusive.
Cc1cc2ccc(=O)oc2cc1OC[C@@H](O)C(C)(C)O was read as Cruzain Triton -16% and Cruzain noTriton 40µM*.
CCCCNc1nc(C)nc2c1nc(-c1ccccc1)n2CCN1CCCCC1 was read as Cruzain Triton -1% and Cruzain noTriton 14%.
COc1ccc(C2CC(c3ccccc3)=NN2C(=O)COC(=O)c2ccc(Cl)nc2)cc1 (stereo unspecified) was read as Cruzain Triton -5% and Cruzain noTriton -28%.
`O=C1C(SCCO)=C(SCCO)C(=O)c2ccccc21` gave Cruzain Triton inconclusive and Cruzain noTriton 25µM*!.
Screening Cc1cn(C)c(CC(=O)NCc2ccccc2Cl)c1C(=O)O returned Cruzain Triton 0% and Cruzain noTriton 11%.
Screening COc1ccc(NC(=O)c2ccccc2NC(=O)CSc2ccc(Cl)cc2)cc1 returned Cruzain Triton 9% and Cruzain noTriton 13µM*.
Screening CC(C)(C)c1nc(SCC(=O)Nc2nc3c(s2)CCCC3)c2ccccc2n1 returned Cruzain Triton -14% and Cruzain noTriton inconclusive.
Screening Cc1cc(-c2csc(NC(=O)c3ccc(=O)n(C)n3)n2)c(C)n1CC1CCCO1 (stereo unspecified) returned Cruzain Triton -9% and Cruzain noTriton inconclusive.
For CC1CN(C(=O)c2ccccc2)C(=Nc2cccc(S(=O)(=O)N(C)C)c2)S1 (stereo unspecified) the results were Cruzain Triton 0% and Cruzain noTriton 3%.
O=C(COC(=O)CNC(=O)c1cccc([N+](=O)[O-])c1)Nc1nc2ccccc2s1 was read as Cruzain Triton -26% and Cruzain noTriton inconclusive.
`CCOc1ccccc1C(=O)NCC(=O)OCC(=O)NCCc1ccc(S(N)(=O)=O)cc1` gave Cruzain Triton 25µM* and Cruzain noTriton 16µM*.
COC(=O)c1cccc(C23CC4(C2)[C@H](CN(Cc2ccc(-c5ccccc5)cc2)[C@@H]4c2ccccc2)C3c2ccccc2)c1 (stereo partly specified) was read as Cruzain Triton 3% and Cruzain noTriton 13µM*.
Screening Cc1ccc(C(=O)c2sc3nsc(C)c3c2N)cc1 returned Cruzain Triton -4% and Cruzain noTriton -5%.
`Cc1cccc(C)c1OCC(=O)N1CCC(c2nc3ccccc3o2)CC1` gave Cruzain Triton -5% and Cruzain noTriton -8%.
Screening Cc1cc(=O)n2[nH]c(N)c(N=Nc3ccccc3)c2n1 returned Cruzain Triton -6% and Cruzain noTriton -5%.
